Measurements from PubChem BioAssay (NCATS).
Results filed as inconclusive are left out. Calls of active or inactive are those of the source. Calls follow the shape of the dose curve; as a rule, active = well fitted curve in either direction with a large enough effect (not every such curve was filed as active); inconclusive = small, poorly fitted or top-dose-only effect, or another doubt; inactive = flat fitted curve, though single readings scatter.

Test: AP1 Signaling Pathway (AID 357)
Settings: ME-180 (cervical carcinoma) AP-1-bla reporter, EGF-induced, beta-lactamase ratio, 5 h; at 17.2 µM (top of the series) unless noted
Procedure, shortened: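 Cells are seeded overnight, exposed to compound titrations and an EC50 level of EGF for 5 hours at 37 °C, then loaded with CCF4 dye for 2.5 hours. Beta-lactamase activity under the AP-1 element is read as a blue/green ratio.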
% is scaled to controls: 0 for no effect and ±100 for the full control effect.

SMILES	activity change, negative = inhibition
O=C(O)CN(c1ccccc1)C1SC(=O)NC1=O (stereo not given)	3.92% (inactive)
Cc1[nH]c2ccc(F)cc2c(=O)c1SC(F)(F)C(F)C(F)(F)F (stereo not given)	-31.7% (inactive)
CCC1(C)Cc2c(sc3nc4n(c(=O)c23)CCS4)CO1 (stereo not given)	-20.5% (inactive)
CN(C)c1ccc(O)c2c1CC1CC3[C@@H](N(C)C)C(=O)C(C(N)=O)=C(O)[C@]3(O)C(=O)C1=C2O (stereo not given in full)	6.78% (inactive)
COc1ccccc1-n1c(=O)c2c3c(sc2n2c(SC(C)C)nnc12)CCC3	-5.57% (inactive)
O=S(=O)(c1cccc2nsnc12)N1CCN(C/C=C/c2ccccc2)CC1	-6.7% (inactive)
Cc1ccc(-c2nn(C)c(=O)c3ccccc23)cc1CN1CCOCC1	16.4% (inactive)
CCCCCOC(=O)Cc1c(C)nc(-c2ccccc2)[nH]c1=O	-3.29% (inactive)
C=CCOC(=O)C1=C(C)OC(N)=C(C#N)C1c1ccoc1 (stereo not given)	21.2% (inactive)
CCOC(=O)c1c(C)oc2ccc(OCC(=O)C(C)(C)C)cc12	-23.5% (inactive)
CCOc1ccc(-n2c(SCc3ccc(C#N)cc3)nnc2-c2cccnc2)cc1	-13.8% (inactive)
Cc1cc(=O)oc2cc(OCCSCCN3CCOCC3)ccc12	-6.35% (inactive)
CCOC(=O)N1CCN(C2OC(=O)c3ccccc32)CC1 (stereo not given)	0.827% (inactive)
CCc1cccc(CC)c1N(COC)C(=O)Cn1nnc2ccccc21	-10.2% (inactive)
CCCOc1ccc(C2NC(=O)NC2=O)cc1 (stereo not given)	5.97% (inactive)
Cc1c(Cl)cccc1N1C(=O)C2ON(c3ccccc3)C(c3cccnc3)C2C1=O (stereo not given)	4.21% (inactive)
CCCCc1nc(N2CCOCC2)c(C#N)c2c1COC(C)(C)C2	-27.7% (inactive)
CC(Sc1ccc2ccccc2n1)C(=O)O (stereo not given)	14.7% (inactive)
COc1ccc(-n2ncc3c(NCCCn4ccnc4)ncnc32)cc1	-7.88% (inactive)
Cc1cc(C)n(-c2c(F)c(F)c(CN3CCCCC3)c(F)c2F)n1	-3.48% (inactive)

SMILES	activity change, negative = inhibition
O=C(COc1ccc(F)cc1)OCCN1CCOCC1	-4.17% (inactive)
COc1ccc(/C(O)=C2/C(=O)C(=O)N(c3ncccn3)C2c2ccc(OC)c(OC)c2)cc1 (stereo not given)	10.2% (inactive)
N#C/C(=C\c1c(N2CCC(C(N)=O)CC2)nc2ccccn2c1=O)S(=O)(=O)c1ccccc1	-8.19% (inactive)
COc1cccc(N2CCN(c3ncnc4c3[nH]c3ccc(F)cc34)CC2C)c1 (stereo not given)	-121% (active)
O=C(NCCc1ccccc1)/C(=N\O)c1ccccc1	-2.29% (inactive)
O=C(O)c1ccc(C2CCCCC2)cn1	12.7% (inactive)
Cc1nc2n[nH]c(N)c2c2c1COC(C)(C)C2	3.75% (inactive)
c1ccc(Cc2nnc3n2CCCCC3)cc1	-5.05% (inactive)
Cn1c(=O)n(CCc2ccccc2)c(=O)c2c1ncn2Cc1ccccc1	-15.9% (inactive)
COC(=O)CC1=NC(=O)CS1	17.8% (inactive)
COc1ccc(OCC(=O)N2CCN(C(=O)c3cccc4ccccc34)CC2)cc1	-4.98% (inactive)
O=C1CC(c2ccco2)CC(O)=C1C=NCCN1CCN(C2CC(=O)N(c3ccccc3)C2=O)CC1 (stereo not given)	-3.13% (inactive)
C/C=C/c1ccccc1OCc1ccc(C(=O)O)o1	-6.57% (inactive)
CC(C)CN1C(=O)NC(NC(=O)c2cccnc2)(C(F)(F)F)C1=O (stereo not given)	-6.13% (inactive)
COc1ccc(OC)c(C2/C(=C(/O)c3ccc(C)cc3)C(=O)C(=O)N2Cc2ccco2)c1 (stereo not given)	-0.882% (inactive)
CCOC(=O)c1[nH]c2cc3c(cc2c1NC(=O)CN1CCC2(CC1)OCCO2)OCO3	-29.3% (inactive)
COc1cccc(Cn2c(NCc3ccccn3)nc3c2c(=O)n(C)c(=O)n3C)c1	-10.2% (inactive)
CC(C)Cc1nc2n[nH]c(N)c2c2c1CCC2	2.89% (inactive)
Cc1ccc(S(=O)(=O)NC(=O)NCc2ccc3c(c2)OCO3)cc1	12.9% (inactive)
CC1(C)Cc2c(C#N)c(N3CCOCC3)nc(Cc3ccccc3)c2CO1	-20.2% (inactive)
